In the library only some 2.8% were active in any assay of this set; here they are far more common.
HIF-2a block: HIF-2a inhibition | 786-0 RCC cells HIF-2a reporter, luciferase luminescence, overnight | inhibition, % at 18.8 µM | actives 0.72% (n = 360,000) | AID 624352;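 active means inhibition of the luminescence signal of 40% or more relative to plate controls, in a single-dose primary screen at 18.75 µM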
CF NFkB inh: cystic fibrosis NF-kB activation inhibition; actives 0.86% (n = 360,000); KKLEB NF-kB-GFP reporter, PAF-induced, GFP fluorescence overnight; AID 588850; inhibition, % at 5 µM;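 active means at least 50% inhibition at 5 µM, scaled per plate between neutral and stimulator controls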;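 further: PAF is a Pseudomonas aeruginosa culture filtrate used as stimulus; plate controls were PAF-stimulated DMSO wells for no effect and unstimulated DMSO wells for full effect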
Shn3 3UTR inh: reduces Shn3 3'UTR luciferase signal in osteoblasts | actives 0.52% (n = 360,000) | inhibition, % at 12.5 µM | Clone20 osteoblast Shn3 3'UTR firefly luciferase, 24 h;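 active means mean inhibition of at least 75% with every replicate also reaching 75%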;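 further: 0% = median of neutral control wells and 100% = pilot-screen positive control compound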
Peg3 promoter: reduces Peg3 promoter-driven luciferase expression in HeLa | actives 1.7% (n = 360,000) | inhibition, % at 20 µM | HeLa PEG-Prom luciferase reporter, luminescence, overnight;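 active means inhibition of at least 50% at 20 µM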
KKLEB cytotox: CF airway cell cytotoxicity counter-screen | KKLEB CF airway cells viability, ATPlite luminescence, overnight; hits give low values; cells stimulated with P. aeruginosa culture filtrate | activity change (cytotoxicity), % at 5 µM | actives 0.36% (n = 360,000);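 active means corrected activity change at or below -50% at 5 µM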
MITF TRPM1 inh: reduces MITF-dependent TRPM1 promoter luciferase signal; SK-MEL-5 TRPM1 promoter luciferase, 24 h; inhibition, % at 12.5 µM; actives 0.83% (n = 330,000);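 active means mean inhibition across replicates of 60% or more, whatever share of single replicates reaches that level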
Mdm2-MdmX confirm: Mdm2/MdmX (human) interaction inhibition, confirmed. SaOS-2 split-luciferase Mdm2/MdmX complementation, luminescence. AID 504601. actives 99% (n = 740). shares compounds with HIF-2a block. inhibition, % at 8 µM;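 active means mean inhibition of the luminescence signal across two replicates at or above 26 percent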
Target sequence (O15151 whole entry, looked up): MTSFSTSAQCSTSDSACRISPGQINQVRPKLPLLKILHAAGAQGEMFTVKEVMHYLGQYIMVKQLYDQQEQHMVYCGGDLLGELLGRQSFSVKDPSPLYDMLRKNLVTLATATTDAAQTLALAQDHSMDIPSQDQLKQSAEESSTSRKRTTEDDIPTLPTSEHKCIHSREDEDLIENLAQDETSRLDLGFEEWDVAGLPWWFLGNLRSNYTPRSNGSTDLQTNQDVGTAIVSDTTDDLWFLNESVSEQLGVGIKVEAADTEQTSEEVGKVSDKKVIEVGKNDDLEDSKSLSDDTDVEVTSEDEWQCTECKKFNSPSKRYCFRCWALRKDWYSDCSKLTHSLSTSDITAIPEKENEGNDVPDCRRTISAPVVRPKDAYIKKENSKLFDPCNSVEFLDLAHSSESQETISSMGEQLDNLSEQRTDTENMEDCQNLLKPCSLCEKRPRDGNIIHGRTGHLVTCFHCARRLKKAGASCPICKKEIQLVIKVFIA
Target sequence (Q00987 whole entry, looked up): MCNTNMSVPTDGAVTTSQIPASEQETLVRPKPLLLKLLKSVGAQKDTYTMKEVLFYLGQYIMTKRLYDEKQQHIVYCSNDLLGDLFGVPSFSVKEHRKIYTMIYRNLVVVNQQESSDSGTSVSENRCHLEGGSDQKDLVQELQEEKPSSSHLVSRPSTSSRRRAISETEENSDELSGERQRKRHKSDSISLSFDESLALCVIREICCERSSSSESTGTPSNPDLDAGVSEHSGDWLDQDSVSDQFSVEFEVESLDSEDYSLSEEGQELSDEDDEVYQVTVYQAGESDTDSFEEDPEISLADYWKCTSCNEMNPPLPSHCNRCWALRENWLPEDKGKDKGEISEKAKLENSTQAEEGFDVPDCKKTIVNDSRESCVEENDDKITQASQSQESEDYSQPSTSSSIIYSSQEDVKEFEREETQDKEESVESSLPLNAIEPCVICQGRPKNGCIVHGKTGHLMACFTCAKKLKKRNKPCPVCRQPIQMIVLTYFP
HIF-2a conf: confirmation of HIF-2a inhibitors | actives 56% (n = 1,800) | inhibition, % at 18.8 µM | shares compounds with HIF-2a block | 786-0 RCC cells, HIF-2a luciferase reporter luminescence, overnight | AID 651580;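 active means mean inhibition across four replicates of at least 40 percent at the single tested concentration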
HIF-1a cs: inhibits HIF-1a reporter, a counter-screen for HIF-2a inhibitors | shares compounds with HIF-2a block | MiaPaCa-2 HIF-1a luciferase reporter, desferoxamine, overnight | inhibition, % at 18.8 µM | actives 72% (n = 1,800) | AID 651589;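 active means mean inhibition of the reporter signal across four replicates at the single tested dose of 50% or more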
Active calls of the source: *; . = no result given.

SMILES	HIF-2a block	CF NFkB inh	Shn3 3UTR inh	Peg3 promoter	KKLEB cytotox	MITF TRPM1 inh	HIF-2a conf	HIF-1a cs	others
Cc1cc(C)c2cc3c(N)c(C(=O)Nc4c(C)[nH]c(=O)[nH]c4=O)sc3nc2c1	69*	3	-7	38	-1	30	28	66*
COc1ccc(NC(=S)NC(NC(=O)/C=C/c2ccccc2)C(Cl)(Cl)Cl)cc1 (stereo not given)	66*	3	24	53*	-3	7	8	30
COc1ccccc1C(=O)NCCC(=O)NCC1CCCO1 (stereo not given)	13	-10	-12	-1	14	4	.	.
c1csc(C2=Nn3c(nnc3-c3ccncc3)SC2)c1	-1	66*	24	-12	-16	-13	.	.	Mdm2-MdmX confirm=93*
Cc1nc2ccccc2n1-c1nc(-c2ccco2)cc(C(F)(F)F)n1	46*	94*	-1	72*	-82*	76*	32	80*
Oc1ccc(N=Nc2ccc3c(c2)OCCO3)c(O)c1	-139	-30	27	-104	-3	-9	.	.
COc1ccc(-c2cc(-c3ccccc3)c(C#N)c(S(C)(=O)=O)n2)cc1	88*	33	-39	104*	-19	19	14	85*
O=C(NC1CC2CCCC(C1)N2C(=S)NCCc1ccccc1)C1CC1 (stereo not given)	11	-18	8	-73	8	-7	.	.
S=C(NCCc1ccc(Cl)cc1)NCc1ccccc1	-26	26	0	-37	-18	8	.	.
Cc1cccc(Oc2ccc(N)cc2)c1	-59	6	-14	-51	5	1	.	.
CCOC(=O)/C(=C\c1ccc(Cl)cc1)c1nc2sc(C)c(C)c2c(=O)[nH]1	94*	80*	23	108*	-57*	78*	98*	107*
COc1ccc(CNc2oc(COc3ccc(Cl)cc3)nc2C#N)cc1	3	-7	-16	26	4	-2	.	.
Oc1ccccc1CNc1ccc(Br)cn1	-214	-11	-60	-268	-22	-50	.	.	Mdm2-MdmX confirm=32*
Cc1nc2ccccc2n1/N=C/c1ccc([N+](=O)[O-])o1	-24	12	4	-8	-19	10	.	.
CCN(CC)S(=O)(=O)c1cc([N+](=O)[O-])ccc1NNC(=O)Nc1ccc(Cl)c(Cl)c1	14	48	.	49	-32	38	.	.	Mdm2-MdmX confirm=94*
COc1ccc(C(=O)/C=C/C(=O)N(Cc2ccccc2)C(C(=O)NC2CCCCC2)c2ccncc2)c(O)c1 (stereo not given)	40*	15	-14	15	-14	-1	5	48
Cc1sc2ncnc(Sc3nnnn3-c3ccc(Cl)cc3)c2c1C	41*	84*	-23	88*	-57*	73*	1	102*	Mdm2-MdmX confirm=103*
CC1(C(=O)Nc2cnc3ccccc3c2)CCN1C(=O)CCc1ccccc1 (stereo not given)	-11	20	14	0	-9	.	.	.
CCN(CC)C(=O)[C@H]1CC(CC(=O)NC/C=C(\C)CCC=C(C)C)C(=O)N2CCc3c([nH]c4ccccc34)[C@]12C (stereo not given in full)	4	36	5	-5	-3	3	.	.
O=C(O)CCn1cc(/C=C/C(=O)c2ccc(Cl)cc2)c(-c2ccc(Br)cc2)n1	54*	-11	6	45	-22	1	21	43
CC(C)(C)NCC(=Cc1ccccc1)C(=O)c1ccccc1	80*	4	97*	101*	-13	98*	99*	107*
Cc1c(Cl)ccc2c(C(O)CBr)cc(-c3ccccc3)nc12 (stereo not given)	-3	17	-4	14	-20	4	.	.
CCC[C@@H](CNC)NC[C@H](Cc1ccccc1)NCCCCc1ccccc1	-2	5	49	99*	-16	94*	.	.	Mdm2-MdmX confirm=103*
NC(Cc1ccc(Cl)cc1)c1csc(NC(=O)NCC2CCCCC2)n1 (stereo not given)	61*	22	84*	92*	-17	.	-23	101*

Screens: PubChem, several laboratories
